High-throughput results from PubChem.
Pf apPOL inh: Pf-apPOL DNA polymerase inhibition; Recombinant Pf-apPOL, molecular beacon fluorescence, 1.5 h; inhibition, % at 10 µM; 210,000 tested, 0.25% active
mHTT CaM bind: disrupts binding of mutant huntingtin to calmodulin; P42858; AlphaScreen His-mHTT/GST-CaM binding, luminescence; inhibition, % at 15 µM; 190,000 tested, 3.6% active; AID 1671202;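 further: 0% = both proteins with DMSO and 100% = one protein alone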
An asterisk follows results filed as active; . = no result shown. This is one part of a sample in which hits are shown more often than they occur. No stated cut-off is given here; in the data, active means inhibition above about 50%; inactive means the rest.

SMILES | Pf apPOL inh | mHTT CaM bind
Cc1cccn2c(=O)c3cc(C(=O)N4CCN(C)CC4)c(=N)n(CCN4CCOCC4)c3nc12 | -5 | 1
Cc1ccc(O)c(NC(=O)c2nn3c(c2Cl)NC(c2ccccc2)CC3C(F)(F)F)c1 (stereo unspecified) | -2 | 54*
CCOC(CNC(=O)c1ccc2c(c1)ncn2-c1ccc(C)c(Cl)c1)OCC | 26 | 9
CC(=O)N1/C(=C/c2ccncc2)C(=O)c2ccccc21 | -7 | -4
O=C1C=CC(=NS(=O)(=O)c2ccc(Cl)cc2)c2ccccc21 | -2 | 98*
CNc1cc(Nc2ccc(C)cc2)c2c3c(onc13)-c1ccccc1C2=O | 2 | 95*
Cc1cccc(-c2cc3n(n2)CCCN(C(=O)Cc2ccccc2F)C3)c1 | -3 | 73*
CCc1ccccc1NC(=O)c1csc(-c2ccc(C)n2C)n1 | -3 | 35
Cc1noc(C2CN(C(=O)N(C)C)CC23CCOCC3)n1 (stereo unspecified) | 1 | 3
Cc1ccc(Cl)cc1-c1ccc(/C=C/[N+](=O)[O-])o1 | 0 | 77*
Cc1cc(OC(=O)C23CC4CC(CC(C4)C2)C3)c([N+](=O)[O-])c(=O)[nH]1 | -4 | 0
CCN(CC)c1ncc2c(n1)CCC(C(=O)Nc1cnccc1C)C2 (stereo unspecified) | 0 | 7
N#CC1=C(N)Oc2n[nH]c(-c3cccs3)c2C1c1cccs1 (stereo unspecified) | 2 | 7
Cc1ccccc1CSc1nc2n(n1)C(c1ccc([N+](=O)[O-])cc1)C1=C(CCCC1=O)N2 (stereo unspecified) | -5 | 8
CC(=O)c1cccc(Nc2nc(-c3ccccc3)cs2)c1 | -3 | 22
O=S(=O)(N=C(NS(=O)(=O)c1ccc(Cl)cc1)c1ccccc1)c1ccccc1 | 2 | -1
O=C1NN(c2ccccc2)C(=O)C2C(c3ccccc3)C=CC(c3ccccc3)C12 (stereo unspecified) | 2 | 24
O=c1cc(O)n(-c2ccccc2)[nH]1 | 53* | 20
COc1ccc(C2Oc3ccccc3C3CC(c4ccc(C)o4)=NN32)cc1 (stereo unspecified) | -7 | 60*
COc1cc(C=Nc2c(-c3ccc(O)c(OC)c3)nc3ccccn23)ccc1O | 7 | 60*
COc1ccc(C)cc1S(=O)(=O)n1nnc2cc(Cl)ccc21 | 4 | 100*
Cc1ccc(C(=O)N2CCC(c3nc(C(=O)N4CCCC4)c(C)o3)CC2)c(C)c1 | -8 | 10
C[C@@H](c1ccccc1)N1C[C@H](COCc2ccccc2)Oc2cc(N3CCC[C@H]3C(N)=O)ccc2S1(=O)=O | -6 | 6
O=C(c1csc(-c2cnccn2)n1)N1CCN(c2ccccn2)CC1 | 40 | -11
COc1ccc(C)cc1NC(=O)c1cn2c(n1)CSCC2 | -6 | 14
SMILES | Pf apPOL inh | mHTT CaM bind
COc1ccc(C(=O)c2oc3ccccc3c2NC(=O)c2cccs2)cc1 | 2 | -68
O=C(Nc1cccnc1)C1C(c2ccccc2)C1(Cl)Cl (stereo unspecified) | -3 | -7
COC(CNC(=O)c1cnn2c(C)c(Cc3cc(C)ccc3C)c(C)nc12)OC | -10 | 61*
OC(COCC12CC3CC(CC(C3)C1)C2)CN1CCCC1 (stereo unspecified) | -2 | 11
COc1cc(Cl)cc(/C=C2\C(=O)NN(c3cccc(Cl)c3)C2=O)c1O | 0 | 58*
CN(C)C1CN(C(=O)c2ccccc2)CCC1(O)c1ccccc1 (stereo unspecified) | -12 | -1
COCOCCn1cc(CN2CCS(=O)(=O)N(Cc3ccc(-c4ccc(F)nc4)cc3)C(CC(C)C)C2=O)nn1 (stereo unspecified) | 6 | 50*
CCn1c(C2CCN(C(=O)Cc3cccc(OC)c3)C2)nc2cccnc21 (stereo unspecified) | -4 | -3
Cc1ccc(S(=O)(=O)N2CCc3nc(NC(=O)c4cccc(C)c4)sc3C2)cc1 | -2 | 21
Cc1cccc(N2CCC(C(=O)NCc3ccc4c(c3)OCO4)C2=O)c1C (stereo unspecified) | 4 | -8
COc1ccc(N2CCN(CC(O)COc3ccc(C)c(C)c3)CC2)cc1 (stereo unspecified) | 0 | 36
COc1ccccc1C(O)Cn1cc(C(=O)NC(C)c2cccnc2)nn1 (stereo unspecified) | -4 | -14
CCOC(=O)c1cccc(NC(=O)N2CCC3(CC2)Nc2ccccc2-n2cccc23)c1 | -5 | 66*
CC1(C)CC(=O)C2=C(C1)Nc1nc(-c3ccccc3)nn1C2c1ccc(F)cc1 (stereo unspecified) | -1 | 78*
CC(C)(C)OC(=O)N1CCN(CCNC(=O)CSc2nc3ccccc3o2)CC1 | -9 | 0
CCCn1cc2c3c(cccc31)CN(C(=O)CC(C)(C)C)CC2 | -3 | 17
Cc1ccc(S(=O)(=O)N=C2C=C(C(C)C)C(=O)C(C(C)C)=C2)cc1 | 1 | -4
COc1ccc2c(c1OC)C(=O)OC2Nc1nc2c(s1)CCCC2 (stereo unspecified) | -2 | 25
COc1cc(S(=O)(=O)NC2CC(C)(C)NC(C)(C)C2)c(C)cc1Br | 1 | -2
CCN(CC)c1ccc(/C=C2/C(=O)N(c3ccccc3)N=C2C)cc1 | -4 | 65*
COc1cc(NC(=O)Cc2ccc(OC)c(OC)c2)c2ncccc2c1 | -4 | 15
COc1ccc(NC2=CC(=NS(=O)(=O)c3cc(C)ccc3C)c3ccccc3C2=O)cc1 | 7 | 47
Cc1ccc2c(c1)C(O)(CC(=O)c1ccc(-c3ccccc3)cc1)C(=O)N2 (stereo unspecified) | -3 | 27
CC1CCN(S(=O)(=O)c2ccc(C(=O)Nc3nc(-c4ccccn4)cs3)cc2)CC1 | -3 | 98*
Clc1ccc2c(c1)SS(Cl)=N2 (stereo unspecified) | . | 55*
SMILES | Pf apPOL inh | mHTT CaM bind
O=C(CN1C(=O)C(c2ccc(F)cc2)=NC12CCCC2)Nc1ccc(F)c(Cl)c1 | -5 | 100*
COc1ncc(C(=O)N2CCN(c3cccc(Cl)c3)CC2)cn1 | -1 | 0
CCc1nnc(NC(=O)c2c(OC)cccc2OC)s1 | 3 | 1
O=C(NCCn1cc(SCC(=O)N2CCOCC2)c2ccccc21)c1ccc(F)cc1 | -1 | 3
Cc1cccc(-n2ncc3c(Nc4cccc(F)c4)ncnc32)c1 | -6 | 2
Cc1ccc(NC(=O)N2CCC3(CC2)Nc2cc(F)ccc2-n2cccc23)c(C)c1 | 0 | 40
COCC(=O)N1CCCn2nc(-c3cccc(C)c3)cc2C1 | -1 | -3
COc1ccc(-c2csc(Nc3cccc(C(=O)O)c3)n2)cc1 | 1 | 19
Cc1cccn2c(=O)c3cc(S(=O)(=O)c4ccccc4)c(=N)n(CCOCCO)c3nc12 | -6 | -5
COc1cc(/C=C2/C(=O)N(c3cccc(Cl)c3)N=C2C)c([N+](=O)[O-])cc1OC | 1 | 62*
O=C(Cc1ccc(F)cc1)Nc1nc2ccc([N+](=O)[O-])cc2s1 | -7 | 6
Cc1ccc2[nH]cc(CCN3CC(C(=O)Nc4cccc(Cl)c4C)CC3=O)c2c1 (stereo unspecified) | -2 | 56*
CN(CC(=O)N1N=C(c2cccn2C)CC1c1ccc(Cl)cc1)C(=O)C1CCC1 (stereo unspecified) | -5 | 49
Cc1ccccc1-c1nc(Cn2cnc3c(oc4ccccc43)c2=O)c(C)o1 | -1 | -11
Cc1cccc(C2=NN(c3ccc(Br)cc3)[C@@H](C(=O)N3CCOC3=O)[C@@H]2c2ccc(Cl)cc2)c1 | -4 | 80*
